# Shown are actives, neighbours in structure and some others; about 1.5% of the full set was active somewhere.
# HGIII-sPLA2 inh = human group III sPLA2 inhibitors, primary screen, biochemical, QFRET, BODIPY PC-A2 liposome substrate | Group 3 secretory phospholipase A2 (Homo sapiens), Q9NZ20 | QFRET BODIPY PC-A2 liposome hydrolysis, fluorescence | inhibition, % at 12.2 µM | 370,000 compounds, 0.56% hits | AID 743126, 2013;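 active means inhibition above mean plus 3 SD of compounds lying within the high and low control bounds, cut at about 19% in these data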;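 further: 0% = median of test compound wells and 100% = no enzyme DMSO wells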
# AI-2 QS modul = Vibrio harveyi AI-2 quorum sensing modulators, primary screen, JMH597 strain, luminescence/OD600 ratio; AID 2094, 2009; activity change, % at 7.5 µM; Vibrio harveyi JMH597 AI-2 luminescence/OD600 ratio, 9 h; hits give low values; strain lacks LuxN and CqsS sensors; 0 = neutral-control median; 300,000 compounds, 0.4% hits; in the data active means activity change below about -75%, passing the limit was not always enough;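 further: luminescence divided by OD600 gain over 9 h not by final OD600 alone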
# Rin1-Abl PPI inh = inhibitors of Rin1-Abl protein binding, primary screen, biochemical, TR-FRET; Tyrosine-protein kinase ABL1 (Homo sapiens) + Ras and Rab interactor 1 (Homo sapiens), …; inhibition, % at 7.35 µM; 360,000 compounds, 0.4% hits; AID 588664, 2011; in the data active means inhibition above about 5%, passing the limit was not always enough
# ARNT-TACC3 inh = disruptors of ARNT/TACC3 protein interaction, primary screen, biochemical, AlphaScreen, single concentration. Transforming acidic coiled-coil-containing protein 3 (Homo sapiens), Q9Y6A5. AlphaScreen His-ARNT PAS-B/GST-TACC3 binding, luminescence; TACC3 fragment carries E629A point mutation. inhibition, % at 9.99 µM. 390,000 compounds, 0.66% hits. AID 623870, 2012;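 active means mean inhibition of replicates at least 50% and at least half of replicates each reaching 50%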;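 further: 0% = complete ARNT plus TACC3 wells and 100% = ARNT alone without TACC3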
# Active calls of the source: *; ? = inconclusive; nt = not tested or not shown; + = active, no number.
SMILES,HGIII-sPLA2 inh,AI-2 QS modul,Rin1-Abl PPI inh,ARNT-TACC3 inh
CCNC(=S)N1CCN(S(=O)(=O)c2cccc(C(F)(F)F)c2)CC1,8,1,-1,-9
COc1cccc(C(=O)N2C[C@H]3[C@@H](c4ccccc42)[C@@H](CO)N3Cc2ccccc2Cl)c1,nt,nt,nt,0
COc1cccc(/C=N/NC(=O)C(=O)N2CCCC2)c1O,-8,31,-3,68*
C[C@H](CO)N1C[C@H](C)[C@H](CN(C)CC2CC2)Oc2ccc(NC(=O)Nc3ccc(F)cc3)cc2CC1=O,nt,nt,nt,26
C/C(=N\Nc1nnc(C)c(=O)[nH]1)C(=O)O,-1,34,-3,66*
COC(=O)NNC(=O)COc1ccc(Cl)cc1,nt,41,1,-9
C[C@@H]1CN([C@@H](C)CO)C(=O)c2cc(NC(=O)Nc3ccc(C(F)(F)F)cc3)ccc2O[C@@H]1CN(C)C(=O)NC1CCCCC1,nt,nt,nt,6
CN(C)CC(=O)N1[C@@H](C#N)[C@@H](c2ccc(-c3cccc(C(=O)N(C)C)c3)cc2)[C@@H]1CO,nt,nt,nt,-4
CCOc1cc(/C=C2\SC(=S)N(N3CCOCC3)C2=O)ccc1O,-3,37,-1,-3
O=C1/C(=C/c2cccnc2)Oc2cc(OS(=O)(=O)c3ccc(F)cc3)ccc21,-4,-1,0,60*
CN1CCN(C(=O)C[C@@H]2CC[C@@H]3[C@H](COC[C@H](O)CN3Cc3cccc(Cl)c3)O2)CC1,nt,nt,nt,-4
CC(C)c1ccc(NS(=O)(=O)c2ccc3c(c2)oc(=O)n3C)cc1,-16,-94*,2,-13
CC(=O)[C@@H]1[C@@H]2C(=O)N(C3CCCCC3)C(=O)[C@@H]2C2c3ccccc3C=CN21 (stereo partly drawn),nt,23,nt,nt
O=C(O)c1ccc(N/N=C/c2ccc(-c3cc(Cl)ccc3Cl)o2)cc1,-5,-80*,2,-16
COc1cc(NCCCCCCN)c2ncccc2c1OC,-1,nt,4,52*
C[C@H]1CN([C@@H](C)CO)C(=O)c2cc(/C=C/c3ccccc3)cnc2O[C@H]1CN(C)C(=O)Nc1ccc(C(F)(F)F)cc1,nt,nt,nt,15
O=C(O)COc1ccccc1/C=C1\SC(=S)N(/N=C/c2ccccc2O)C1=O,18,18,-4,70*
Cc1ccn2c(Nc3ccc4c(c3)OCO4)c(-c3ccccn3)nc2c1,3,20,-6,66*
Cc1ccc(-c2cnc3c(c2)C(=O)N([C@@H](C)CO)C[C@H](C)[C@@H](CN(C)CC2CCOCC2)O3)cc1,nt,nt,nt,-3
Cc1ccnc(NC(=O)CNC(=O)c2ccc(Br)o2)c1,-2,-85*,1,2
Cc1cccnc1NC(=S)NCCc1ccccc1,16,28,4,24
CCOC(=O)c1sc(=S)[nH]c1C,23*,nt,-35,0
CCCN(C)C[C@H]1OCCCC[C@H](C)Oc2ccc(NC(=O)C3CCCCC3)cc2C(=O)N([C@@H](C)CO)C[C@H]1C,nt,nt,nt,4
Cc1nc(C)c(C(=O)C2=C(O)C(=O)N(CCN3CCOCC3)C2c2ccco2)s1 (stereo not drawn),-1,12,-2,49*
O=C(Nc1ccc(Cl)cc1)N[C@H]1CC[C@@H](CCNC(=O)c2ccccc2F)O[C@@H]1CO,nt,nt,nt,1
SMILES,HGIII-sPLA2 inh,AI-2 QS modul,Rin1-Abl PPI inh,ARNT-TACC3 inh
O=C(N/N=C/c1ccccn1)c1sc2ccccc2c1Cl,9,?,0,55*
CN(C)c1ccc(/C=C(\NC(=O)c2ccccc2)C(=O)NCCCn2ccnc2)cc1,-5,nt,1,54*
CO[C@@H](CN(C)C(=O)c1ccccc1F)[C@H](C)CN([C@@H](C)CO)S(=O)(=O)c1ccc(Cl)cc1,nt,nt,nt,1
O=C(CSc1ccc(F)cc1)Nc1nnc(-c2ccco2)o1,4,-17,3,49*
CC(=O)Nc1nnc(-c2ccco2)o1,6,9,-1,9
O=C1NC(=O)C(c2cn(-c3ccccc3)nc2-c2ccc(F)cc2)N1 (stereo not drawn),-8,-86*,-2,-5
COc1ccccc1-n1c(SCC(=O)O)nc2c(sc(=S)n2-c2ccc(Cl)c(C)c2)c1=O,-32,20,-1,-8
CCN(CC)c1ccc(/C=N/N=C(N)N)c(O)c1,10,4,-5,48*
O=C(CCCn1c(=O)oc2ccccc21)N1CCc2ccccc2C1,9,14,0,+
COC(=O)C[C@H]1CC[C@@H](NS(=O)(=O)c2ccc(OC)cc2)[C@H](CO)O1,nt,nt,nt,48*
Cc1ccccc1OCC(=O)Nc1ccccc1N1CCC(C)CC1,0,19,2,45*
Cn1ccsc1=NC(=O)c1ccc([N+](=O)[O-])o1,6,-86*,-4,nt
O=S(=O)(N[C@@H]1CC[C@H](CCn2cc(-c3ccccn3)nn2)O[C@@H]1CO)c1cccc(F)c1,nt,nt,nt,92*
Nc1nc(N2CCN(C(=O)c3ccco3)CC2)nc2ccc(Br)cc12,nt,44,8,7
O=c1[nH]c(=O)n([C@H]2C[C@H](O)[C@@H](CO)O2)cc1C(F)(F)F,-2,-108*,1,-3
COc1cc(N)c(C(=O)c2nccc3cc(OC)c(OC)cc23)cc1OC,1,12,-4,6
O=C(c1ccc(Cl)c(Cl)c1)N1CCC(=O)N([C@H](COCc2ccccc2)Cc2ccccc2)CC1,-11,nt,nt,nt
O=C(O)c1ccccc1N=Nc1c(O)[nH]c2ccc([N+](=O)[O-])cc12,nt,29,4,47*
C[C@H]1CN([C@@H](C)CO)C(=O)c2cc(NC(=O)c3ccncc3)ccc2O[C@H]1CN(C)C,nt,nt,nt,-11
CCn1c(O)c(N=NC(=O)CNC(=O)c2ccco2)c2ccccc21,2,10,-4,nt
COc1ccc(CN(C)C[C@@H]2Oc3ccc(NC(=O)Nc4cccc5ccccc45)cc3CC(=O)N([C@H](C)CO)C[C@@H]2C)cc1,nt,nt,nt,3
COCCNc1ncnc2c1ncn2[C@H]1CN(Cc2ccc(F)cc2)C[C@@H](CO)O1,9,nt,1,nt
Cc1ccc(Cc2nc(-c3ccccn3)no2)cc1,-3,-85*,0,17
O=C(O)c1cc(O)c2c(c1)[C@@H]([C@H]1c3cc(C(=O)O)cc(O)c3C(=O)c3c(O[C@@H]4O[C@H](CO)[C@@H](O)[C@H](O)[C@H]4O)cccc31)c1cccc(OC3O[C@H](CO)[C@@H](O)[C@H](O)[C@H]3O)c1C2=O (stereo partly drawn),17,17,8,5
N#Cc1ccc(-c2nc3ccc(Br)cc3c(=O)n2O)cc1,8,-111*,2,1
COc1ccc(NS(=O)(=O)c2ccc(N3C(=O)CCC3=O)cc2)cc1,-1,14,0,-8
Cc1ccc(Cn2ncc(Cl)c(Cl)c2=O)cc1,-1,12,1,1
CCN(CC)S(=O)(=O)c1cccc(NC(=O)COC(=O)c2cc(C)oc2C)c1,-47,11,3,2
O=C(Nc1ccc2oc(-c3ccccc3Cl)nc2c1)c1ncn[nH]1,-63,99,-4,50*
